Luc counter: Counterscreen for Luciferase (Kinase-Glo TM) Inhibition | Kinase-Glo luciferase, ATP luminescence, 8 min | Potency, µM (top dose mostly 38.3 µM), usual class: inhibitors | 200,000 tested, 0.28% active | AID 1379, 2008; further: nearly all actives have a fitted effect of over 60% in size
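Compound is pinned into ATP-containing buffer (10 uM ATP, imidazole pH 7.2, 7 mM MgCl2). Kinase-Glo luciferase reagent is then added. Light output is recorded following an 8-min room-temperature incubation.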
Rab9 promoter act: qHTS Assay for Rab9 Promoter Activators | Huh7 Rab9 promoter-luciferase reporter, luminescence, 24 h | Potency, µM (series often up to 9.22 µM), actives largely listed as activators | 320,000 tested, 2.8% active | AID 485297, 2010; further: nearly all actives have a fitted effect of over 60% in size
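Rab9 promoter-driven luciferase in stably transfected Huh7 cells; 1500 cells/well rested 2 h, exposed to compound in DMSO for 24 h at 37 °C, 5% CO2. Luminescence read 10 min after adding luciferase reagent at ambient temperature.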
ELG1 genotox: qHTS screen for small molecules that induce genotoxicity in human embryonic kidney (HEK293T) cells expressing luciferase-tagged ELG1. HEK293T ELG1-luciferase reporter, luminescence, 16 h. Potency, µM (doses to about 46 µM), actives largely listed as activators. 330,000 tested, 1.3% active. AID 504466, 2011; further: nearly all actives have a fitted effect of over 60% in size
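ELG1-luciferase HEK293T cells, 2,000/well; compound pinned in; 16 hr, 37 °C, 5% CO2; ONE-Glo, 30 min RT; luminescence on CCD imager.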
FLuc counter: qHTS profiling assay for firefly luciferase inhibitor/activator using purifed enzyme and Km concentrations of substrates (counterscreen for miR-21 project); AID 588342, 2011; Potency, µM (series often up to 57.5 µM), most hits filed as inhibitors; purified FLuc, Km substrates, luminescence inhibition; Luciferin 4-monooxygenase (Photinus pyralis), P08659; 360,000 tested, 6.9% active; further: nearly all actives have a fitted effect of over 55% in size
Target sequence (P08659 whole entry, looked up): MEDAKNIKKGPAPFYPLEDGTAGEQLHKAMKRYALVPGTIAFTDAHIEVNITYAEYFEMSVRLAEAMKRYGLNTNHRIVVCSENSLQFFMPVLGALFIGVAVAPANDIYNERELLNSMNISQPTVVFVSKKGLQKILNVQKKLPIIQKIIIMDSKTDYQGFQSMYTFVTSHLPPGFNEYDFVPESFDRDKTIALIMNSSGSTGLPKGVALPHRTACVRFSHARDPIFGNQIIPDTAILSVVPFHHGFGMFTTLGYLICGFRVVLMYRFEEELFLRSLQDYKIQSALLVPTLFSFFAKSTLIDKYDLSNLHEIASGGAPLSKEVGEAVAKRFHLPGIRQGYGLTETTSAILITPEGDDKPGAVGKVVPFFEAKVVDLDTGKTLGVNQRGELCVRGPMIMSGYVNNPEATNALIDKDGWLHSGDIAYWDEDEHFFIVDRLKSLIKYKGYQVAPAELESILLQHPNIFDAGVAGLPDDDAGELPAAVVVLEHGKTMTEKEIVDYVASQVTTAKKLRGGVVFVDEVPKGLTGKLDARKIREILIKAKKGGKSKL
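Biochemical qHTS of compounds, final roughly 60 µM downward over six points, against 10 nM purified firefly luciferase using Km concentrations of substrates (10 uM D-luciferin, 10 uM ATP) in Tris acetate pH 7.5 buffer; luminescence output.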
NPC1 prom act: qHTS Assay for NPC1 Promoter Activators. Huh7 NPC1 promoter luciferase reporter, 24 h. Potency, µM (top dose mostly 9.22 µM), actives largely listed as activators. 320,000 tested, 2.4% active. AID 485313, 2010; further: nearly all actives have a fitted effect of over 60% in size
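Huh7 reporter cells (NPC1 promoter driving luciferase) are dosed with compound for 24 h at 37 °C, 5% CO2; luciferase detection reagent is then added and luminescence measured after 10 min at ambient temperature.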
SMN2 splice enh: qHTS Assay for Enhancers of SMN2 Splice Variant Expression | HEK293 SMN2-luciferase splicing reporter, luminescence, 30-36 h | Potency, µM (highest dose often 46.1 µM), usual class: activators | 210,000 tested, 2.8% active | AID 1458, 2008; further: nearly all actives have a fitted effect of over 55% in size
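HEK293 cells carry an SMN2 […]–luciferase reporter in which exon 7 inclusion puts luciferase in frame. Cells were plated 10-12 h before compound addition, then incubated 30-36 h at 37C. ONE-Glo luminescence was read; sodium butyrate at 4.5 mM final served as control.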
Numbers stand for hits; - = inactive; ? = inconclusive; . = no result shown; ! = a repeat was not active; [ ] = dose if it differs, or a comment. The list is not random: actives were taken first. Their share in the collection is about 7.4%. The call rests on the fitted dose curve; in most records, active means well fitted curve in the direction sought with a large enough effect; inconclusive means small, poorly fitted or top-dose-only effect, or another doubt; inactive means no such curve, though single readings can be large; an effect the other way counts as inactive or inconclusive.

SMILES	Luc counter	Rab9 promoter act	ELG1 genotox	FLuc counter	NPC1 prom act	SMN2 splice enh
O=C(COC(=O)c1cccnc1Cl)NCC1CCCO1 (stereo not given)	-	-	-	-	-	-
C=CC[C@H](CC(=O)N(CCO)Cc1ccccc1)C(=O)N[C@H](COC(=O)[C@@H](CC=C)CC(=O)OC(C)(C)C)c1ccccc1	.	.	-	.	.	.
Cc1cc(C(=O)Cn2ncc(Cl)c(Cl)c2=O)c(C)n1CC(F)(F)F	-	-	-	15.1µM	-	?
COc1cc(/C=N/NC(=O)c2cccc(NC(=O)c3ccccc3)c2)ccc1O	.	-	-	9.5µM	-	.
Cc1cc(C)n2nc(C(=O)OCC(=O)Nc3ccc(C)c(S(=O)(=O)N4CCOCC4)c3)nc2n1	.	.	-	.	.	.
Cc1ccccc1C(=O)NCCSc1ccccc1	-	2.8µM	7.3µM	9.5µM	3.5µM	13µM
Cc1ccc(-c2nc(Nc3cccc(O)c3)c3ccccc3n2)cc1	.	-	-	21.3µM	-	.
Cc1cc(C)n2cc(CSCc3ccco3)nc2n1	-	-	-	-	-	-
CC(=O)c1ccc(NC(=O)C(C)Sc2nnc(C3CCCCC3)o2)cc1 (stereo not given)	.	-	-	-	-	.
COc1ccc(/C=C/C(=O)NC(=S)N2CCN(c3ccccn3)CC2)cc1	.	-	-	13µM	-	.
CC[n+]1c(/C=C/c2ccc(OC(C)=O)c(OC)c2)ccc2ccccc21	.	-	?	19µM	-	.
CCOC(=O)c1c(C)nc(C)c(C(=O)OCC)c1-c1ccc(OC)cc1	-	-	-	-	-	-
Cc1nc2nc(-c3ccc(Cl)cc3)[nH]n2c(=O)c1Cc1ccccc1	-	-	?	3.01µM	?	?
COc1cc(Nc2nc(SCC(=O)c3ccc(Br)cc3)nc3ccccc23)cc(OC)c1	.	.	.	-	.	.
COc1cc(Cl)c(C)cc1NC(=O)CCc1nc2cccnc2n1-c1ccccc1	.	.	.	-	.	-
CCOC(=O)c1[nH]c2c(c1Cc1ccccc1)C(=O)CC(c1ccc(OC)cc1)C2 (stereo not given)	.	.	.	-	.	-
Cc1ccsc1/C=N/n1cnc2sc(C)c(C)c2c1=O	-	?	-	11µM	?	-
O=C(OCc1ccc(COC(=O)c2ccccn2)cc1)c1ccccn1	-	-	-	-[2.3 µM]	-	-
O=C(Nc1cccc(C(=O)N2CCCCC2)c1)c1nsc2ccccc12	.	.	.	5.4µM	.	.
O=C(/C=C\c1ccc(-c2cccc([N+](=O)[O-])c2)o1)N1CCOCC1	-	3.5µM	?	?	?	.
COc1cc(C(=O)N/N=C(\C)c2ccc3c(c2)OCO3)cc(OC)c1OC	-	-	-	-	-	-
Cc1nn(-c2ccc(N3CCOCC3)nn2)c(C)c1CCC(=O)NCc1ccccc1F	.	-	-	-	-	.
CCc1ccc(-c2nc(CSCC(=O)NCc3ccco3)c(C)o2)cc1	-	-	-	24µM	-	-
C/C(N[C@@H]1CSCC1O)=C1/C(=O)CC2[C@@H]1C2(C)C (stereo not given in full)	-	.	.	.	.	-
O=C(Nc1ccccc1C(=O)O)c1cccc(NC(=O)c2ccccc2Cl)c1	.	-	-	19µM	-	.
SMILES	Luc counter	Rab9 promoter act	ELG1 genotox	FLuc counter	NPC1 prom act	SMN2 splice enh
O=C1c2ccccc2[C@@H]2C[C@@H](O)[C@H](Nc3cccc(C(F)(F)F)c3)CCN12	.	.	-	.	.	.
O=C1N/C(=N/N=C/c2ccc(O)cc2)SC1Cc1ccccc1 (stereo not given)	.	-	-	2.39µM	-	.
Cc1ccc(C(=O)Nc2nnc(S(=O)(=O)N3CCCCCC3)s2)cc1	.	-	-	9.53µM!	-	.
COc1ccc(CN2C(=O)CS/C2=N/N=C/c2cccs2)cc1	.	-	-	17µM	-	.
Nc1ncnc2c1ncn2[C@@H]1O[C@H](COP(=O)(O)OP(=O)(O)O)[C@@H](O)[C@H]1O	5µM	.	.	.	.	-
Cc1ccccc1NC(=O)CSc1nnc(Cc2ccccc2)c(=O)n1N	.	-	-	-	-	.
CCc1nnc(SCC(=O)Nc2ccc(N3CCOCC3)cc2)n1C	.	-	-	21µM	-	.
COc1cccc(NC(=O)c2ccc(-n3cnnn3)cc2)c1	.	-	-	-	-	.
Cc1ccccc1-c1ccc(C(=O)NCc2ccccc2)o1	-	-	-	27µM	-	-
Cc1ccc(CSc2nc3cccnc3n2Cc2nc(-c3ccccc3F)oc2C)cc1	.	.	.	5.36µM	.	.
Clc1cccc(-c2ccc(C=Nc3ccc(N4CCOCC4)cc3)o2)c1Cl	-	-	-	3.4µM	-	.
COc1ccc(/C=C(\C#N)C(=O)OCC(=O)NCc2ccco2)cc1	.	-	-	-	-	.
Cc1ccc(C)c(OCCC(=O)Nc2ccc3c(c2)OCO3)c1	.	-	-	-	-	.
O=C(CCc1c[nH]c2ccccc12)OCc1ccc(Br)cc1	.	-	-	-	-	.
COc1ccccc1P(=O)(Cc1ccccc1)c1ccccc1 (stereo not given)	.	-	-	-	-	.
COc1cccc(C(=O)Nc2ccc(-n3nncc3-c3ccccc3)cc2)c1OC	.	.	.	-	.	.
Cn1c(=O)c(CCc2ccccc2)nc2cnc(Oc3ccccc3)nc21	-	.	.	.	.	-
COC(=O)/C=C1\OC(c2ccccc2)=CC1=O	-	-	?	?	-	-
O=C(NCCc1ccccc1)c1ccc(Cn2c(SCc3ccccc3F)nc3cccnc32)cc1	.	.	.	5.36µM	.	.
CCN(c1ccc(NC(=O)COC(=O)c2cccs2)cc1)C(C)C	-	-	-	8.49µM	-	?
COc1ccc(C(=O)NC(=S)Nc2ccc(CN3CCOCC3)cc2)cc1Br	.	-	-	-	-	.
CSc1nc(-c2ccc(Cl)cc2)nn1S(=O)(=O)c1ccccc1	-	?	-	13µM	?	13µM
O=Nc1ccc(NOC(=O)c2ccccc2Br)cc1	?	-	-	0.24µM	-	-
Cc1cc(C(=O)CN2CCC(C)CC2)c(C)n1-c1ccc(F)cc1	-	1.41µM	?	9.53µM	?	12.6µM
CCN(CC)CCCNC(=O)C1CCC(CNS(=O)(=O)c2ccc(Cl)cc2)CC1 (stereo not given)	.	-	-	-	-	.
Cc1ccc(C(=O)NC2=NCCS2)cc1Cl	.	1.26µM	?	6.75µM	1.41µM	.
CC(/C=N\NC(=O)c1cc(C)oc1C)=C\c1ccccc1	-	2.51µM	?	2.13µM	?	?
CCCC(=O)N/N=C1\CS(=O)(=O)N(C)c2ccsc21	-	-	-	-	-	-
N#CCSc1ccc(-c2nc3ccccc3[nH]2)cn1	?	?	?	12µM	?	?
COc1ccc2nc(N3C(=O)/C(=C/c4ccccc4)NC3=S)sc2c1	-	-	-	11µM	-	-
